Assay results: PubChem BioAssay (NCATS)
Inconclusive results are not listed. Where a call stands in place of a potency, no number is given. The source made the active and inactive calls. Unless noted, the call rests on the fitted dose curve; in most records, active means well fitted curve in the direction sought with a large enough effect; inconclusive means small, poorly fitted or top-dose-only effect, or another doubt; inactive means no such curve, though single readings can be large; an effect the other way counts as inactive or inconclusive.

Legend:
[1] = biological target: Beta-2 adrenergic receptor (Homo sapiens) (UniProt P07550); assay: qHTS validation assay of beta-arrestin-biased ligands of beta2-adrenergic receptor (AID 485366)
Method in brief: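 Arrestin-recruitment (Tango) reporter: ligand-bound beta2-AR recruits beta-arrestin, releasing tTA, which upregulates luciferase. Titrations of up to 46 microM incubated 18 hr at 37 degrees C before luminescent readout.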

[2] = Quantitative high throughput screen for delayed death inhibitors of the malarial parasite plastid, 96 hour incubation (AID 488745);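 further: luciferase-expressing P. falciparum in erythrocytes at 2% hematocrit and 0.1% parasitemia; series mostly up to about 29 µM; nearly all actives have a fitted effect of over 70% in size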
Method in brief: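 Growth of reporter-bearing P. falciparum in red cells is measured after 96 h with compound, covering two erythrocytic cycles. Luminescence from the integrated luciferase serves as the growth signal.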

[3] = biological target: Thioredoxin reductase 1, cytoplasmic (Rattus norvegicus) (UniProt O89049); assay: qHTS Assay for Substrates of Mammalian Selenoprotein Thioredoxin Reductase 1 (TrxR1) (AID 488772);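 further: NADPH fluorescence in the first read after selenite addition and not the 8 min delta; series mostly up to about 57 µM; a drop in NADPH fluorescence below the no-compound background marks a TrxR1 substrate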
Method in brief: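 Quantitative HTS in Tris-HCl buffer at pH 7.5 with EDTA and Tween-20, using rat TrxR1, 400 uM NADPH and 400 uM selenite (final). A fall in initial NADPH fluorescence relative to background marked substrate behaviour.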

[4] = biological target: Thioredoxin reductase 1, cytoplasmic (Rattus norvegicus) (UniProt O89049); assay: qHTS Assay for Inhibitors of Mammalian Selenoprotein Thioredoxin Reductase 1 (TrxR1) (AID 488773); settings: Potency: inhibition;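 further: drop in NADPH fluorescence over an 8 min run after selenite addition; series mostly up to about 57 µM; nearly all actives have a fitted effect of over 40% in size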
Method in brief: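 Steps: enzyme (90 nM) plus NADPH (400 uM final), 5 min at ~22 deg C; compound added, 15 min; selenite (400 uM final) added; fluorescence followed for 8 min. Concentration-response curves derived from the normalized delta values.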

[5] = biological target: M-phase phosphoprotein 8 (Homo sapiens) (UniProt Q99549); assay: qHTS Validation Assay for Inhibitors for MPP8 Chromodomain Interactions with Methylated Histone Tails (AID 488949);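 further: AlphaScreen signal from MPP8 chromodomain bound to biotinylated H3K9me3 peptide; top concentration of the series differs between compounds; nearly all actives have a fitted effect of over 55% in size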
Method in brief: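 AlphaScreen read-out: streptavidin donor and nickel chelate acceptor beads (final 10 ug/mL), 30 min in the dark at RT. Complex of 50 nM MPP8 and 50 nM b-H3(1-18)K9me3 peptide had been exposed to compounds for 30 min beforehand.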

[6] = biological target: Chromobox protein homolog 1 (Homo sapiens) (UniProt P83916); assay: qHTS Validation Assay for Inhibitors of HP1-beta Chromodomain Interactions with Methylated Histone Tails (AID 488953);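 further: loss of AlphaScreen luminescence from HP1-beta binding biotinylated H3K9me3 peptide; series mostly up to about 110 µM; nearly all actives have a fitted effect of over 50% in size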
Method in brief: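 Measured as loss of AlphaScreen luminescence from streptavidin donor and nickel acceptor beads (10 ug/mL final) bridging HP1-beta and biotin-H3(1-18)K9me3, each 50 nM. Compounds met the preassembled complex for 30 min at RT.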

[7] = biological target: Thyrotropin receptor (Homo sapiens) (UniProt P16473); assay: qHTS Assay for Antagonists of the Thyroid Stimulating Hormone Receptor (AID 488980); further: series mostly up to about 58 µM
Method in brief: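 TSHR-HEK293 cells; 70 uM RO 20-1724 PDE inhibitor; compound + EC80 TSH (4 nM final); anti-cAMP cryptate antibody/cAMP-d2 in lysis buffer, 30 min RT; HTRF 665/620 nm read.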

[8] = biological target: D(1A) dopamine receptor (Homo sapiens) (UniProt P21728); assay: HTS Assay for Allosteric Agonists of the Human D1 Dopamine Receptor: Primary Screen for Agonists (AID 488981)
Method in brief: (§1)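 Tetracycline-induced HEK293 T-REx cells force-coupled to calcium signalling were incubated overnight at 30 C and dye-loaded at room temperature. Calcium flux over 180 s after compound addition flagged agonists; a further 180 s read after EC20 dopamine flagged potentiators.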

[9] = biological target: D(1A) dopamine receptor (Homo sapiens) (UniProt P21728); assay: HTS Assay for Allosteric Agonists of the Human D1 Dopamine Receptor: Primary Screen for Potentiators (AID 488982)
Method in brief: as §1

[10] = biological target: D(1A) dopamine receptor (Homo sapiens) (UniProt P21728); assay: HTS Assay for Allosteric Agonists of the Human D1 Dopamine Receptor: Primary Screen for Antagonists (AID 488983);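 further: calcium flux response to an EC80 dopamine challenge measured with no-wash dye; nearly all actives have a fitted effect of over 65% in size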
Method in brief: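 Screening of inducible HEK293 T-REx D1 cells: compound first, EC80 dopamine 180 s later, each phase read kinetically for calcium over 180 s.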

[11] = Validation screen for small molecules that induce genotoxicity in human embryonic kidney (HEK293T) cells expressing luciferase-tagged ELG1 (AID 493106)
Method in brief: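 Reporter-gene quantitative HTS in HEK293T cells carrying luciferase-tagged ELG1, whose level climbs under genotoxic stress. Compound exposure lasts 16 hr at 37 °C before luciferase detection.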

[12] = biological target: Thyrotropin-releasing hormone receptor (Homo sapiens) (UniProt P34981); assay: qHTS for Small Molecule Agonists and Allosteric Enhancers of Human TRH Receptor: Validation Screen for Agonists (AID 493127;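 active means calcium activation more than 3 SD above the typical response in the agonist read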;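 further: intracellular calcium rise by fluo-8 fluorescence before TRH EC20 addition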); settings: TRH receptor agonist cell assay; at 2 µM; stronger effect = higher value
Method in brief: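 Gq-coupled calcium mobilization in TRHR cells after compound addition, monitored kinetically with fluo-8 dye on an FDSS reader.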

[13] = Nrf2 qHTS screen for inhibitors: Validation (AID 493153; active means well fitted inhibition curve with a large enough effect in the main read-out, with a control signal flat, not every such curve was filed as active); settings: viability change: measured here: cytotoxicity max response
Method in brief: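 Dose-response validation uses reporter A549 cells with firefly luciferase under an antioxidant response element. Compounds stay on cells 18-24 h at 37°C, and luminescence indicates Nrf2-driven transcription.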

[14] = qHTS for Inhibitors of Cell Surface uPA Generation: Validation Assay (AID 493164);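 further: RAW 264.7 macrophage cells exposed to compound for 18 h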
Method in brief: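 RAW 264.7, 4000 cells/well, o/n plating; cpd 7-pt 1:5 dilution 2.45 nM–38.3 uM final; 18 h, 37 C/5% CO2; ATP-Lite, 5 s luminescence exposure.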

[15] = biological target: Galactokinase (Homo sapiens) (UniProt P51570); assay: qHTS Validation Assay for Inhibitors of Human Galactokinase (GALK) (AID 493189)
Method in brief: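 Luminescence from leftover ATP (Kinase-Glo Plus, 10 min) served as read-out after a 1 h room-temperature reaction of 5 nM GALK, 100 uM galactose and 35 uM ATP at pH8.0.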

[16] = Validation screen for small molecules that induce DNA re-replication in SW480 colon adenocarcinoma cells (AID 504364)
Method in brief: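 Cells are treated 48 hr with test compound, stained 40 min with Hoechst at 37 C, and scanned for nuclear fluorescence; compounds inducing re-replication increase nuclei with elevated intensity.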

[17] = biological target: Phosphoglycerate kinase, glycosomal (Trypanosoma brucei brucei) (UniProt P07378); assay: qHTS Validation Assay to Find Inhibitors of Phosphoglycerate Kinase (AID 504547)
Method in brief: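 Substrate/PGK mix plus compound; reaction started with GAPDH (100nM final) to form 1,3-BPG; 60 min RT; Kinase-Glo Plus 10 min; luminescence. TEA 100mM pH 7.6, MgCl2 5mM, Tween-20 0.01%.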

[18] = biological target: phosphoglycerate mutase (Leishmania major) (UniProt Q4Q090); assay: qHTS Validation Assay to Find Inhibitors of Phosphoglycerate Mutase (AID 504548);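 further: end-point luminescence from Kinase-GloPlus after the PGAM reaction; series mostly up to about 58 µM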
Method in brief: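 L. major PGAM (1.25nM final) was added to substrate buffer and pinned compound, incubated 45 minutes at room temperature, then Kinase-GloPlus added; luminescence read after 10 minutes. Buffer: 100 mM TEA pH 7.6, 5 mM MgCl2, 0.01% Tween-20.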

[19] = biological target: Ubiquitin carboxyl-terminal hydrolase 1 (Homo sapiens) (UniProt O94782); assay: Inhibitors of USP1/UAF1: Pilot qHTS (AID 504865);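 further: rhodamine fluorescence freed from ubiquitin-rhodamine substrate followed over time; top concentration of the series differs between compounds; nearly all actives have a fitted effect of over 35% in size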
Method in brief: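 1nM USP1/UAF1 + cpd, 15 min RT; start w/ Ub-Rho 150nM final; kinetic FL 480/540 nm, 6 reads q60 s. Buffer 50mM HEPES pH 7.8, 0.5mM EDTA, 1mM TCEP, 0.01% Tween-20, 0.1 mg/ml BSA.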

[20] = biological target: Voltage-gated inwardly rectifying potassium channel KCNH2 (Homo sapiens) (UniProt Q12809); assay: qHTS Assay for Small Molecule Inhibitors of the Human hERG Channel Activity (AID 588834);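 further: potency means the concentration at half of the fitted maximal effect; lower thallium flux fluorescence means stronger hERG block; nearly all actives have a fitted effect of over 50% in size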
Method in brief: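 Concentration-response qHTS measuring drop in thallium-sensitive dye signal. U2OS cells carrying BacMam hERG; compound exposure ~10 min, then stimulation buffer and 2 min read at 1 sec intervals.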

[21] = biological target: Glutaminase kidney isoform, mitochondrial (Homo sapiens) (UniProt O94925); assay: qHTS for Inhibitors of Glutaminase (GLS): LOPAC Validation (AID 624146);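 further: glutamate product detected by oxidase and peroxidase coupled Amplex red fluorescence gain; series mostly up to about 46 µM; nearly all actives have a fitted effect of over 60% in size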
Method in brief: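 hKGA in 45 mM KH2PO4 pH 8.2, 0.02% Tween-20 with pin-transferred compounds; 1 mM L-glutamine (stock) plus glutamate oxidase/HRP/Amplex Red coupling added. Fluorescence read initially and after 30 min at RT.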

[22] = qHTS of Trypanosoma Brucei Inhibitors: LOPAC Validation (AID 624147)
Method in brief: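 Quantitative HTS: titrated library compounds versus trypanosomal pyruvate kinase in TEA buffer (pH 7.2) containing KCl, MgCl2, BSA and Tween-20. Reactions were initiated with ADP, 130 uM final. Kinase-Glo Plus luminescence was read after 45 min at RT.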

[23] = biological target: Glucagon-like peptide 1 receptor (Homo sapiens) (UniProt P43220); assay: qHTS of GLP-1 Receptor Agonists: LOPAC Validation (AID 624148);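 further: higher luminescence signal means agonism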
Method in brief: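 HEK293 cells stably co-expressing a cAMP-responsive luciferase reporter and a hypersensitive GLP-1R were plated 12 h at 37 °C and exposed to compounds for 4-6 hr at 37 °C, 5% CO2. Luminescence was read 12 min after adding detection reagent.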

[24] = qHTS of Nrf2 Activators: LOPAC Validation (AID 624149)
Method in brief: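 ARE reporter activation measured in AREc32 firefly luciferase cells after 24 hr compound exposure; Steady-Glo luminescence.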

[25] = HTS Assay for Allosteric Antagonists of the Human D2 Dopamine Receptor: Hit Validation in HTRF (AID 624455);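 further: stable D1 dopamine receptor cell line scored for blocking the D1 response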
Method in brief: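 Signal from an HTRF read-out in D1-expressing stable cells gave hit activity as inhibition of the D1 response.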

[26] = biological target: T1, Hexokinase-4 (Homo sapiens) + Glucokinase regulatory protein (Homo sapiens) (UniProt P35557+Q14397); assay: qHTS assay for inhibitors of recombinant human GCK-GKRP interaction: Diaphorase-coupled assay (AID 743205)
Method in brief: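 Resorufin fluorescence (525/590 nm), read each minute over 30 min, reports GCK activity coupled via G6PDH and diaphorase. Reaction: 10 nM GST-GCK, 10 nM FLAG-GKRP, 5 mM glucose, 0.4 mM ATP, 0.15 mM NADP+, 0.1 mM resazurin.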

[27] = biological target: T1, Hexokinase-4 (Homo sapiens) + Glucokinase regulatory protein (Homo sapiens); assay: qHTS assay for inhibitors of recombinant human GCK-GKRP interaction: HTRF assay (AID 743207)
Method in brief: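 HTRF read-out (ex 320 nm; 615/665 nm emission) after 60 min RT equilibration of 5 nM GST-GCK, 5 nM FLAG-GKRP, 2 uM S6P, compound and anti-FLAG/anti-GST detection antibodies; signal normalized between DMSO wells with and without GCK.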

[28] = qHTS Assay for Identifying Gametocytocidal Compounds (AID 743244);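 further: actives lower the fluorescent signal which means gametocytes are killed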; settings: P. falciparum 3D7 stage III-V gametocytes, alamarBlue, 72 h; max response: stronger effect = lower value
Method in brief: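 3D7 gametocytes, stages III–V, 20,000/well; cpd 72 h, 37 °C/5% CO2; + alamarBlue 24 h; fluor. Ex 525/Em 598.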

[29] = Natriuretic polypeptide receptor (hNpr1) antagonism - Pilot counterscreen GloSensor control cell line (AID 1347045; calls by dose curve; further: series mostly up to about 38 µM)
Method in brief: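 This counterscreen uses HEK293 cells expressing the GIP/pGS-40F cGMP biosensor. Compound-treated cells are challenged with 50 uM sodium nitroprusside, and the luciferase signal is compared before and after stimulation.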

[30] = biological target: Atrial natriuretic peptide receptor 1 (Homo sapiens) (UniProt P16066); assay: Natriuretic polypeptide receptor (hNpr1) antagonism - Pilot screen (AID 1347049; calls by dose curve;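 further: agonist-evoked cGMP luminescence read 20 min after hNppA addition; series mostly up to about 58 µM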)
Method in brief: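 HEK293 cells co-expressing hNpr1 and the GloSensor pGS-40F cGMP luciferase sensor were preloaded with 2% GloSensor reagent for 2 h. Compounds were added for 30 min at room temperature, then cells were stimulated with 0.1 nM hNppA for 20 min before luminescence readout.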

[31] = biological target: Atrial natriuretic peptide receptor 2 (Homo sapiens) (UniProt P20594); assay: Natriuretic polypeptide receptor (hNpr2) antagonism - Pilot subtype selectivity assay (AID 1347050; calls by dose curve)
Method in brief: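 cGMP-sensor HEK293/hNpr2 cells; 2% GloSensor reagent 2 h RT; compounds 30 min; baseline luminescence read; 1 nM hNppC agonist 20 min RT; final luminescence read by CCD camera. Antagonism = reduced post-agonist signal.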

[32] = biological target: Parathyroid hormone/parathyroid hormone-related peptide receptor (Homo sapiens) (UniProt Q03431); assay: qHTS for PTHR1 Agonists: Optimization Screen against the NCGC LOPAC library (AID 1347079);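 further: GloSensor cAMP luminescence in HEK-293 GP2 cells expressing human PTHR1 with IBMX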
Method in brief: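 Compounds were tested across a qHTS titration. PTHR1-expressing GP2 cells report cAMP rises via GloSensor luminescence after 1 hr compound exposure at 37C with IBMX present.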

[33] = tested on: Zika virus NS2B-NS3 protease; assay: Primary screen GU AMC qHTS for Zika virus inhibitors (AID 1347154); further: nearly all actives have a fitted effect of over 70% in size
Method in brief: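 Unlinked Zika NS2B hydrophilic domain/NS3 protease domain noncovalent complex (25 nM final) in 10 mM Tris-HCl pH 8.0, 0.01% Tween 20, with AMC peptide substrate. Fluorescence (ex 340, em 450 nm) change over 15 min, room temperature; percent inhibition fitted to 4-parameter Hill equation.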

[34] = Validation qHTS assay for inhibitors of Activation Induced Cytidine Deaminase (AID): UDG Counterscreen signal (AID 1347427)
Method in brief: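 Counterscreen read of UDG activity (2 U/mL, 4/3x) in the FRET deamination format with AID (1 uM, 4/3x), DJC20/DJC23 substrates (250 nM, 4x), 4 h at room temperature. NaOH stop, fluorescence at 560 ex/665 em.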

[35] = biological target: Single-stranded DNA cytosine deaminase (Homo sapiens) (UniProt Q9GZX7); assay: Validation qHTS assay for inhibitors of Activation Induced Cytidine Deaminase (AID): AID signal (AID 1347429)
Method in brief: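 In this coupled qHTS, AID deaminates a FRET-labelled ssDNA substrate in the presence of UDG over 4 hr at room temperature. Compounds span up to 114 uM final.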

D(1A) dopamine receptor (Homo sapiens), sequence (P21728 whole entry, looked up): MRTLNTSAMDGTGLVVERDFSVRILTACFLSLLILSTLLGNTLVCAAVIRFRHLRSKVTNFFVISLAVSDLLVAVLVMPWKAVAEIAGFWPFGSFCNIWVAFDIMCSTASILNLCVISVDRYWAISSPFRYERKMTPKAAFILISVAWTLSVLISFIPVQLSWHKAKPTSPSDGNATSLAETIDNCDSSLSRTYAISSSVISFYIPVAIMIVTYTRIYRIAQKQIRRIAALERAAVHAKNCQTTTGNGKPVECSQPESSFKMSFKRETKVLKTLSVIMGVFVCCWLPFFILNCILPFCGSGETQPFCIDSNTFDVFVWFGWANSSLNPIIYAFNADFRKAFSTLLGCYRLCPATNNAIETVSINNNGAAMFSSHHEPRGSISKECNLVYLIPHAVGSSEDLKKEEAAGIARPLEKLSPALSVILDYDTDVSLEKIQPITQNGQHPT
T1 sequence (P35557 whole entry, looked up): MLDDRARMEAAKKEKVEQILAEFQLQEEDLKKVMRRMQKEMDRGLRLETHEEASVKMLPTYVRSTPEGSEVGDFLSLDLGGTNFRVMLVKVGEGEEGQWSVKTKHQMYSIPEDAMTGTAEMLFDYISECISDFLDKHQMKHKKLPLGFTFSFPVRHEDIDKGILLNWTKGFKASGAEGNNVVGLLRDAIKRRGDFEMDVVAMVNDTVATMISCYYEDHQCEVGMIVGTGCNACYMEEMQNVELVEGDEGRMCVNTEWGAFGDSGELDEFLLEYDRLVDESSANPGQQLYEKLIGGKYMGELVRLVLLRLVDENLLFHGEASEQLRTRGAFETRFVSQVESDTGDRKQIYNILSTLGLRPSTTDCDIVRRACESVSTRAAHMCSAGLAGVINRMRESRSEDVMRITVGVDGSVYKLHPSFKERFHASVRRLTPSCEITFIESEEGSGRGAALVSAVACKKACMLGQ
T1 sequence (Q14397 whole entry, looked up): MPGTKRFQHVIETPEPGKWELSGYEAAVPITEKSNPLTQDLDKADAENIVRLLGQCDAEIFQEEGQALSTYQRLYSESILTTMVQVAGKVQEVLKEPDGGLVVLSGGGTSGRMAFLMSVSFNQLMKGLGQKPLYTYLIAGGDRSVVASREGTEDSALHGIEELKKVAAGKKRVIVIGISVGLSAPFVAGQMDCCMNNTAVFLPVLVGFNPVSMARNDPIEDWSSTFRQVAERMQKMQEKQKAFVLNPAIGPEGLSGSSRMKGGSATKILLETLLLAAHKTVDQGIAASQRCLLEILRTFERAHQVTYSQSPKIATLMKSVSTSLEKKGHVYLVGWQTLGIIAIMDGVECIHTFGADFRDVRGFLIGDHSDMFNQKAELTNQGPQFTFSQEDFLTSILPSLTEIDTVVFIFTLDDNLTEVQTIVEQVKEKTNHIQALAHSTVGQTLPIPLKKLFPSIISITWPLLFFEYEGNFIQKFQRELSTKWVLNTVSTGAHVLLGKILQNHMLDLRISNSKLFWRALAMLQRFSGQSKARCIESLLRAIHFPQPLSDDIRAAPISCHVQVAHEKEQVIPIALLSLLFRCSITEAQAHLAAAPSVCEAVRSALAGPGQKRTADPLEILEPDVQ
M-phase phosphoprotein 8 (Homo sapiens), sequence (Q99549 whole entry, looked up): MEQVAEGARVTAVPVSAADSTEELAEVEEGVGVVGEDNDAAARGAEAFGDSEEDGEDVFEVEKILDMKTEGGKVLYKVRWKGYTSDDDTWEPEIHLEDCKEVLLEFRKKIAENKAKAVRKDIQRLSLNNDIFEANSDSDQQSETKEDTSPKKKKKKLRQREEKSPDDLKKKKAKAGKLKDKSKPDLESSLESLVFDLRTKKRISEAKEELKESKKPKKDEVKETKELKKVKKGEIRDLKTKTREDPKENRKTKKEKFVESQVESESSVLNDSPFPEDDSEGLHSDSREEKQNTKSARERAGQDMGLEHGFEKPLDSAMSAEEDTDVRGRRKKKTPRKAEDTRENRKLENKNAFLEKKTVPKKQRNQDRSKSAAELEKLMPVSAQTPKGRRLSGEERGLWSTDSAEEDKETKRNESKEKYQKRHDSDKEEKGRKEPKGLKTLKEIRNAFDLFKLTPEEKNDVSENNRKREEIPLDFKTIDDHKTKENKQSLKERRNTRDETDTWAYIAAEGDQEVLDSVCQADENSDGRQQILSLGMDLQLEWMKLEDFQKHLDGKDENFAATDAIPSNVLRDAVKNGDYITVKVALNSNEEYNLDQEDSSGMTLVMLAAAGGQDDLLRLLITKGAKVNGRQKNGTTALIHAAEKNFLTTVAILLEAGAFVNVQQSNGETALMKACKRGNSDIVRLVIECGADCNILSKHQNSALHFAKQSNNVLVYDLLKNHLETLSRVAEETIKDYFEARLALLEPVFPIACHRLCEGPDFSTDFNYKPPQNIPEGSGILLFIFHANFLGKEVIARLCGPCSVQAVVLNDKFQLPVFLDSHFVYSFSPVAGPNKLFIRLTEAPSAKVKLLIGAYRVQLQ
Thioredoxin reductase 1, cytoplasmic (Rattus norvegicus), sequence (O89049 whole entry, looked up): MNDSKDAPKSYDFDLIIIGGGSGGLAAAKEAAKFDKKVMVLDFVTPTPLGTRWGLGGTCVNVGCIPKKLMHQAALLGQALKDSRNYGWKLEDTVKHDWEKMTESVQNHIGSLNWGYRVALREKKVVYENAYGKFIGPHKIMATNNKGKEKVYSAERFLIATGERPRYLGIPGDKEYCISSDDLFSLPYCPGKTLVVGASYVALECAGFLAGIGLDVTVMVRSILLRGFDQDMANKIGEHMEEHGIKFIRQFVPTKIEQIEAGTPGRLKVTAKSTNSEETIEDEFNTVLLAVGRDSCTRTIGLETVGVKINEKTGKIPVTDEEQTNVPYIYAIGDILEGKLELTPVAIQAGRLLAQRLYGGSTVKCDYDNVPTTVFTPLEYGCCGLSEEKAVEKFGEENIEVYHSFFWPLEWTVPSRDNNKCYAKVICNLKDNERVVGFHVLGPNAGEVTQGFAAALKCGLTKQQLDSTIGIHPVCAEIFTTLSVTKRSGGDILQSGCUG
Atrial natriuretic peptide receptor 2 (Homo sapiens), sequence (P20594 whole entry, looked up): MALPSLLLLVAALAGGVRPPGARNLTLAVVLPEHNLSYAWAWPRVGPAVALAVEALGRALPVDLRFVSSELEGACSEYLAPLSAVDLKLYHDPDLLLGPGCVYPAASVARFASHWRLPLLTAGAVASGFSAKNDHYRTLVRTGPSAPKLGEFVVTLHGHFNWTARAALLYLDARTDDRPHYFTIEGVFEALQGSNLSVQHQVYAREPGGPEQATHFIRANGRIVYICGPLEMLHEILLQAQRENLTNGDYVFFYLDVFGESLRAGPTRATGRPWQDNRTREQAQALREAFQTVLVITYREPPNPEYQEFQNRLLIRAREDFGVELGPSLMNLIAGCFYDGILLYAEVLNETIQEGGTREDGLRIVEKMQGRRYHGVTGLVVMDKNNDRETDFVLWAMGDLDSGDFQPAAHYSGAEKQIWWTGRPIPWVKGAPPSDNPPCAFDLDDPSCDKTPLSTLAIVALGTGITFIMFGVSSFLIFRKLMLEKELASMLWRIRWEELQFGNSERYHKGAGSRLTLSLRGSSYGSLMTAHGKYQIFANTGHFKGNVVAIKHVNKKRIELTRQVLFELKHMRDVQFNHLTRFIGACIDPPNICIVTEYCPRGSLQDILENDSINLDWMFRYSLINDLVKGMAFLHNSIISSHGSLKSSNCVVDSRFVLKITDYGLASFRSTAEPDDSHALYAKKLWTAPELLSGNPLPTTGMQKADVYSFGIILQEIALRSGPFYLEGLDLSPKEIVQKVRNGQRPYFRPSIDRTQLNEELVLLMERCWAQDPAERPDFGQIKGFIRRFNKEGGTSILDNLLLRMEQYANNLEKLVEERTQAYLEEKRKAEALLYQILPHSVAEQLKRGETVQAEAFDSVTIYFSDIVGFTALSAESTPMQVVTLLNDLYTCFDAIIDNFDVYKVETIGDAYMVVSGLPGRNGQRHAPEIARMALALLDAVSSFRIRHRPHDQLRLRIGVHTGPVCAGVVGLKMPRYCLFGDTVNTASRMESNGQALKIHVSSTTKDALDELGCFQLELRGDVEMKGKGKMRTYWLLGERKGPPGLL
Beta-2 adrenergic receptor (Homo sapiens), sequence (P07550 whole entry, looked up): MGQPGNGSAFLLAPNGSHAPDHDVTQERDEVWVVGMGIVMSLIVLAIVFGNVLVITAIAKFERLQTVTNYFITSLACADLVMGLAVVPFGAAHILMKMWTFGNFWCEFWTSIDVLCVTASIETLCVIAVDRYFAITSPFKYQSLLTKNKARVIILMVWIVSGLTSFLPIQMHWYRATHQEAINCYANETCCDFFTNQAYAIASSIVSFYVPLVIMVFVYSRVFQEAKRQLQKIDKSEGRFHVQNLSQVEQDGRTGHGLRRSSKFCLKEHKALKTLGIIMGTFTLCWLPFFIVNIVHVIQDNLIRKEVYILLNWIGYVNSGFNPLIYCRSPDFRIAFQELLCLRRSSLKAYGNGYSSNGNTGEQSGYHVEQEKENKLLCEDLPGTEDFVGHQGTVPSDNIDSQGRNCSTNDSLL
Parathyroid hormone/parathyroid hormone-related peptide receptor (Homo sapiens), sequence (Q03431 whole entry, looked up): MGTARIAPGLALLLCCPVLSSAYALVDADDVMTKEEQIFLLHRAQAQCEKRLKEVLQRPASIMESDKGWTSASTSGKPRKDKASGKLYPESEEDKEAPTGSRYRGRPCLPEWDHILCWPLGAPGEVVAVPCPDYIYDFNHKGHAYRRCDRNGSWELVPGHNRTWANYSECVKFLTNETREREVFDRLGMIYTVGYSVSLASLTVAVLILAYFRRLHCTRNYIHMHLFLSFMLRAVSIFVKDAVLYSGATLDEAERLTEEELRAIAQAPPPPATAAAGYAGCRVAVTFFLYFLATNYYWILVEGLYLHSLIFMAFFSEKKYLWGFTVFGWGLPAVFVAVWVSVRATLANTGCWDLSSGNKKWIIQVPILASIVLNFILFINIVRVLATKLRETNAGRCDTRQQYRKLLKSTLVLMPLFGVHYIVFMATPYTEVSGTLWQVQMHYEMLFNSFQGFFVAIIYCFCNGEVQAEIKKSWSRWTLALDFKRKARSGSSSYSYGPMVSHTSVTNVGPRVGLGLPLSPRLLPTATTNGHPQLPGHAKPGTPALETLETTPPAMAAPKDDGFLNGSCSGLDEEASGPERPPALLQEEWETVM

Structure (SMILES): C1CCC(N=C(NC23CC4CC(CC(C4)C2)C3)N2CCOCC2)CC1
- outcome [1]: inactive
- Potency [2]: inactive
- outcome [3]: inactive
- Potency [4]: inactive
- Potency [5]: inactive
- Potency [6]: inactive
- outcome [7]: inactive
- outcome [8]: inactive
- outcome [9]: inactive
- outcome [10]: inactive
- Potency [11]: inactive
- activation [12]: 1.31% (inactive)
- outcome [13]: inactive
- viability change [13]: 4.19%
- outcome [14]: inactive
- outcome [15]: inactive
- outcome [16]: inactive
- Potency [17]: inactive
- outcome [18]: inactive
- Potency [19]: inactive
- Potency [20]: 11.2 µM (active)
- Potency [21]: inactive
- outcome [22]: inactive
- outcome [23]: inactive
- outcome [24]: inactive
- outcome [25]: inactive
- outcome [26]: inactive
- outcome [27]: inactive
- max response [28]: 10.5% (inactive)
- Potency [29]: inactive
- Potency [30]: inactive
- Potency [31]: inactive
- outcome [32]: inactive
- Potency [33]: inactive
- outcome [34]: inactive
- Potency [35]: inactive
